# Shown are actives, neighbours in structure and some others; about 6.6% of the full set was active somewhere.
# MCF10A rereplic: A quantitative high throughput screen for small molecules that induce DNA re-replication in MCF 10a normal breast cells; MCF 10A DNA re-replication, Hoechst nuclear intensity, 48 h; Potency, µM (series often up to 46.1 µM), actives largely listed as activators; 350,000 compounds, 2.9% hits; note: nearly all actives have a fitted effect of over 50% in size
# RGS4 inhibitor: Inhibitors of Regulator of G Protein Signaling (RGS) 4: qHTS. Transcreener GDP fluorescence polarization, RGS4-accelerated GTP hydrolysis. AID 504845, 2011. 390,000 compounds, 0.039% hits. Potency, µM (series often up to 114 µM), usual class: inhibitors; note: nearly all actives have a fitted effect of over 75% in size
# Target sequence (P49798 whole entry, looked up): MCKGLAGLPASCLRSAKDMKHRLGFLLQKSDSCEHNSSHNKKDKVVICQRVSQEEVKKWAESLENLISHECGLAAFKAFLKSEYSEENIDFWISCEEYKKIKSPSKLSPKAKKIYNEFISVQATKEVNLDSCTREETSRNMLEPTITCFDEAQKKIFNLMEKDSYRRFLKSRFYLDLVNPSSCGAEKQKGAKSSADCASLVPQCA
#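 MLSMR compounds (23 nl, pin-transferred) preincubated 10 min at room temperature with a 500nM (2x) first reagent, then RGS4 at 900nM (2x) plus Transcreener GDP mix added; fluorescence polarization (620/688 nm) read before and after 90 min at 30 °C.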
# KB-3-1 cytotox: qHTS assay for MDR1-selective chemotherapeutics: Primary screen using the parental adenocarcinoma cell KB-3-1; KB-3-1 viability, CellTiter-Glo ATP luminescence, 72 h; Potency, µM (highest dose often 46.1 µM), most hits filed as cytotoxic; 400,000 compounds, 1.4% hits; note: nearly all actives have a fitted effect of over 60% in size
#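 KB-3-1 parental drug-naive adenocarcinoma cells in DMEM/10% FBS, incubated 72 h at 37 C with pin-transferred compounds across a concentration series. Viability by CellTiter-Glo luminescence; concentration-response curves fitted after normalization.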
# SW480 rereplic: A quantitative high throughput screen for small molecules that induce DNA re-replication in SW480 colon adenocarcinoma cells. SW480 DNA re-replication, Hoechst DNA content imaging, 48 h. Potency, µM (top dose mostly 46.1 µM), hits mostly activators. 340,000 compounds, 1.8% hits. AID 624297, 2012; note: nearly all actives have a fitted effect of over 55% in size
#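 Quantitative HTS format with DMSO vehicle controls; 48 hr drug incubation at 37 C, then 40 min Hoechst staining and scanning imager measurement at 405 nm excitation.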
# TSG101-PTAP inh: qHTS Assay for Iinhibitors of HIV-1 Budding by Blocking the Interaction of PTAP/TSG101; Fluorescence polarization, FITC-PTAP peptide / Tsg101 binding; Potency, µM (titrated, usually from 115 µM), actives largely listed as inhibitors; 340,000 tested, under 10 active; AID 493005, 2010; active = well fitted inhibition curve with a large enough effect in the main read-out, with a control signal flat, not every such curve was filed as active; inconclusive = small, poorly fitted or top-dose-only effect, or effect the other way, or a change in a side signal; inactive = no such curve, though single readings can be large or run the other way
# Target sequence (Q99816 whole entry, looked up): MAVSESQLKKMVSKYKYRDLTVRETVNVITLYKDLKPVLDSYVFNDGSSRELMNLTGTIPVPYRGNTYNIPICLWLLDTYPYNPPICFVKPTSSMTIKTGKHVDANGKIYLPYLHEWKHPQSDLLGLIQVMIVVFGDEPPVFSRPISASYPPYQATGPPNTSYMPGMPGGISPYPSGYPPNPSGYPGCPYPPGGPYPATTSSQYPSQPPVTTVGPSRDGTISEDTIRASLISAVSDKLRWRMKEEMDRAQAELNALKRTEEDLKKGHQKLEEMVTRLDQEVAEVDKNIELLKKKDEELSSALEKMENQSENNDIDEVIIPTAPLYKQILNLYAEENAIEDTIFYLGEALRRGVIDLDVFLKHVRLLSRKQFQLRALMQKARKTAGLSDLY
#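 Tsg101 binding domain (10 uM final) was mixed with compound and a FITC-labeled PTAP peptide (50 nM final) in HEPES pH 7.5 buffer with NaCl, Tween 20, EDTA and TCEP; fluorescence polarization was read after 20 min at r.t.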
# KB-V1 cytotox: qHTS assay for MDR1-selective chemotherapeutics: Primary screen using the drug-selected MDR subline cells KB-V1. KB-V1 MDR cells viability, CellTiter-Glo, 72 h. Potency, µM (titrated, usually from 46.1 µM), usual class: cytotoxic. 400,000 compounds, 3.4% hits; note: nearly all actives have a fitted effect of over 60% in size
#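 In this primary screen, KB-V1 cells overexpressing P-gp are incubated with library compounds (lowest to highest concentration) for 72 h at 37 degrees C before a luminescent ATP viability read.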
# Numbers stand for hits; n = inactive; u = inconclusive; x = no result given; [ ] = another dose, or the depositor's remark. Unless noted, calls come from the whole dose curve; as a rule, active = well fitted curve in the direction sought with a large enough effect; inconclusive = small, poorly fitted or top-dose-only effect, or another doubt; inactive = no such curve, though single readings can be large; an effect the other way counts as inactive or inconclusive.
SMILES,MCF10A rereplic,RGS4 inhibitor,KB-3-1 cytotox,SW480 rereplic,TSG101-PTAP inh,KB-V1 cytotox
CC(=O)c1cccc(-c2ccnc3c2CC(C(=O)NCC2CCOCC2)O3)c1 (configuration not stated),x,x,4.61µM,x,x,n
C[N+]1(CC(=O)c2ccc(-c3ccccc3)cc2)CCOCC1,x,x,n,x,x,n
Cc1cc(C)nc(Nc2ccccc2Br)n1,n,n,n,n,n,n
COc1ccccc1NC(=O)c1sc(NC(=O)c2ccco2)c(C#N)c1C,16µM,n,n,u,n,n
COc1ccc(-n2c(=O)c3sc4ccccc4c3n(C)c2=O)cc1,x,n,n,x,x,n
O=C(CSc1n[nH]c(-c2ccccn2)n1)Nc1ccc(F)cc1,u,n,u,3.3µM,n,u
Cc1ccc(-n2nnnc2Sc2nc([N+](=O)[O-])nn2C)cc1,u,n,n,16µM,n,n
O=Cc1ccccc1OCCCOc1cccc2cccnc12,18µM,n,n,n,n,n
CCOc1ccc(NC(=O)CSc2oc(-c3ccc(C)cc3)nc2S(=O)(=O)c2ccc(C)cc2)cc1,x,n,n,x,x,n
CC[N+](CC)(CC#Cc1ccccc1)CC#Cc1ccccc1,n,n,8.2µM,n,n,n
COc1ccc(S(=O)(=O)N(CC(=O)O)c2ccccc2)cc1,3.7µM,n,n,n,n,n
CCOC(=O)c1c(C)[nH]c(CCC(=O)Nc2c(C)cccc2CC)c1C,x,n,x,x,x,x
CCN(CC)CCNC(=O)c1c(O)c2cccc3c2n(c1=O)CCC3,n,n,n,u,n,0.73µM
Cc1cc(C)nc(NC(=O)c2c(F)c(F)c(F)c(C(=O)Nc3cc(C)cc(C)n3)c2F)c1,8.2µM,n,u,u,n,n
CCN(C(=O)c1ccco1)c1nc(CC(=O)Nc2ccc(Cl)cc2)cs1,12µM,n,n,12µM,n,16µM
CC(=NNC(=O)c1cc(C)nc2ccccc12)c1ccc(N2CCOCC2)cc1,n,n,n,n,n,n
CCC(C)(C)NC(=O)C(c1ccccn1)N(C(=O)c1csnn1)C1CCCCC1 (configuration not stated),7.31µM,n,n,n,n,u
CCOC(=O)c1c(CN(C)C)n(-c2ccccc2)c2cc(Br)c(OC)cc12,u,n,u,u,n,21µM
CN(C)c1ccc(/C=C/c2nc3ccccc3c(=O)[nH]2)cc1,n,n,n,n,n,n
COc1ccc(-n2cc(CNC(C)c3ccncn3)c(-c3cccc(F)c3)n2)cc1 (configuration not stated),n,n,n,n,n,n
Cc1cccc(C2=NN(c3ccccc3)[C@@H](C(=O)N3CCOC3=O)[C@@H]2c2ccccc2)c1,u,n,n,16µM,n,n
COc1cc(C(=O)OCC(=O)N2CCCCCC2)c([N+](=O)[O-])cc1OC,n,n,n,n,n,u
CCCCCn1c(-c2ccc(OC)c(OC)c2)nc2ccccc21,x,n,n,x,x,n
N=c1c(C(=O)NCc2ccc3c(c2)OCO3)cc2c(=O)n3ccccc3nc2n1CC1CCCO1 (configuration not stated),u,n,u,23µM,n,n
C=CCNC(=S)N/N=C(\C)c1cc(OC)c(OC)c(OC)c1,n,n,n,n,n,15µM
SMILES,MCF10A rereplic,RGS4 inhibitor,KB-3-1 cytotox,SW480 rereplic,TSG101-PTAP inh,KB-V1 cytotox
O=c1c(-c2ccccc2)c1-c1ccccc1,u,x,x,5.96µM,x,x
CCCOc1ccc(NCC(=O)Nc2ccc(C)cc2C)cc1,n,n,n,u,n,u
CCC(=O)c1ccc(OCc2ccc(C(=O)c3ccccc3)cc2)cc1,n,n,u,n,n,10.3µM
COC(=O)c1ccc(Oc2cc(C)nc(Cl)n2)cc1,n,n,n,u,n,n
O=C(N/N=C/c1ccc2c(c1)OCO2)c1cc(-c2ccccc2Cl)nc2ccccc12,u,n,n,n,n,n
CC1CCCCC1N1CN=C(Nc2nc3ccccc3s2)NC1 (configuration not stated),n,n,n,n,n,18µM
COc1ccc(Nc2nc(N)nc(CN3CCOCC3)n2)cc1,n,u,n,n[9.22 µM],n,n
O=C(Nc1cccc(Cl)c1)Nc1ccc(Br)cc1F,u,n,16µM,u,n,21µM
CC(C)OCCCNc1ncnc2c1cnn2-c1ccccc1,n,n,n,n,n,14.6µM
COc1cc(Br)cc(/C=C/c2ccc3cccc(O)c3n2)c1O,16µM,n,u,n,n,n
Cc1cc(C)nc(Sc2nc(C)nc3c2oc2ccccc23)n1,u,n,21µM,u,n,u
CC(C)OC(=O)c1c(NC(=O)c2cccs2)sc2c1CCCC2,16µM,n,n,n,n,n
CN1/C(=C\C(=O)COC(=O)c2ccco2)C(C)(C)c2ccccc21,n[9.22 µM],n,n,n,n,u
C1COCCNCCOCCOCCN1,n,n,n,n[9.22 µM],n,n
COc1ccc2nc(Nc3nc(C)c(C(C)=O)s3)sc2c1,u,n[11.4 µM],n,16µM,n,18µM
O=C(c1csc2c1CCCC2)N1CCN(c2ccc(F)cc2)CC1,u,n,n,n,n,n
CC1(C)CC(=O)c2c(O)c(-c3ccccc3)c(=O)n(-c3ccccc3)c2C1,n,n,n,n,n,13µM
COc1cccc(C(=O)Nc2ccc(F)cc2F)c1,n,n,n,n,n,n
C(=C\c1nc2ccccc2o1)/c1ccc2c(c1)OCO2,x,x,n,x,x,n
Cc1cc2oc(=O)cc(Cn3ncc(Cl)c(Cl)c3=O)c2cc1Cl,7.3µM,n,13µM,2.6µM,n,u
CC(C)N(Cc1nc(-c2ccc(Cl)cc2)no1)C(=O)C(c1ccccc1)c1ccccc1,n,n,u,n,n,u
Cc1ccc(NC(=S)Nc2cccc3cnccc23)cc1C,n,n,u,n,n,u
COC(=O)c1ccccc1NC(=O)CSc1c2c(nc3ccc(Cl)cc13)CCCC2,x,n,x,x,x,x
Cc1[nH]n(-c2ccc(Br)cc2)c(=O)c1/C=N/NC(=O)c1ccccc1,n,n,7.3µM,u,n,1.3µM
CCOc1cc(-c2cc(-c3ccccc3)nc(N)c2C#N)ccc1O,u,n,n,u,n,n
COc1cccc2sc3cc(NCc4ccc5c(c4)OCO5)ccc3c(=O)c12,4.1µM,n,n,u,x,u

# Screens from PubChem BioAssay.
